Results taken from PubChem BioAssay AID463195 (Sanford-Burnham Center for Chemical Genomics, 2010).
Screen size: about 330,000 compounds; about 4,600 (1.4%) were called active.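 How the source made its calls: active means inhibition of 40% or more at the single tested concentration; inactive means the rest.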 This excerpt belongs to a sample that is enriched for actives.

Assay: wild-type TIM10 yeast growth inhibition – luminescence, uHTS, counter-screen for tim10-1 yeast inhibitor project, primary screen (AID 463195);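 further: wild-type TIM10 isogenic control strain grown at permissive 25 °C; 0% = DMSO yeast wells and 100% = minimal medium wells without yeast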
Details: S. cerevisiae TIM10 strain growth, BacTiter-Glo luminescence, 24 h; at 10 µM; hits give high values

SMILES	inhibition
CCOc1ccc2nc(N3CCCN(C(=O)Nc4ccccc4C)CC3)c(C#N)cc2c1	2.29% (inactive)
COC(=O)c1ccc(OC(=O)c2nn(C)cc2Cl)c(OC)c1	8.9% (inactive)
Cc1ccc(C(C)C)c(OCc2nnc(SCC(=O)Nc3nccs3)n2C)c1	-14% (inactive)
O=C(Nc1cccc(Cl)c1)C1CCCN(c2cnccn2)C1 (stereo not drawn)	42.8% (active)
Fc1ccc(/C=N/n2c(COc3ccccc3)n[nH]c2=S)cc1	40.9% (active)
CSc1nnc2ccc(-c3ccc(C)cc3)nn12	7.14% (inactive)
CCOC(=O)C1CCCN(C(=O)c2ccc(CS(=O)(=O)c3ccc(Br)cc3)o2)C1 (stereo not drawn)	4.19% (inactive)
O=C(Nc1ccc(N2CCN(C(=O)c3ccccc3)CC2)c(Cl)c1)c1ncn[nH]1	-12.4% (inactive)
COC(=O)C(C)NC(=O)COc1ccc2ccccc2c1 (stereo not drawn)	4.55% (inactive)
C=CCn1c(Cn2nnc3ccccc32)nnc1SCC(=O)N/N=C/c1cc(Br)cc(OC)c1O	-12.4% (inactive)
CC(c1ccccc1)n1c(NCCCn2ccnc2)nc2c1c(=O)[nH]c(=O)n2C (stereo not drawn)	1.78% (inactive)
CCCCn1c(=O)c(CCC(=O)OCC(=O)Nc2ccc(C)c(Cl)c2)nc2ccccc21	-6.83% (inactive)
O=C(Nc1ccc(O)cc1)c1ccc(NC(=O)c2ccco2)cc1	-7.64% (inactive)
CSCCC(NS(=O)(=O)c1ccc(C)cc1)C(=O)N1CCCC1 (stereo not drawn)	-9.58% (inactive)
O=C(Oc1ccc(C(=S)N2CCOCC2)cc1)c1ccc(F)cc1	7.76% (inactive)
O=C(Nc1cccc(CCc2ccccn2)c1)c1ccc(Cl)cc1	1.78% (inactive)
CSc1ccccc1NC(=O)c1cc(C2CC2)on1	7.03% (inactive)
CCCC1CCC(=NNC(=S)NCCc2ccccc2)CC1 (stereo not drawn)	-23.1% (inactive)
CC(C)Oc1ccc(S(=O)(=O)N2CCOCC2)cc1NC(=O)C1CCCC1	3% (inactive)
COc1ccc(C(=O)COC(=O)c2ccc([N+](=O)[O-])s2)cc1OC	60.6% (active)
COc1ccc(CCNC(=O)CSc2nnc(-c3cccc(F)c3)o2)cc1OC	1.74% (inactive)
CCC1CCC2(CC1)NC(=O)N(CC(=O)Nc1ccc(OC)cc1)C2=O (stereo not drawn)	-4.33% (inactive)
CC1CCCN(CCOCCOc2ccccc2-c2ccccc2)C1 (stereo not drawn)	-0.424% (inactive)
COc1cc(NC(=O)c2cccs2)ccc1NC(=O)c1ccccc1Cl	40.9% (active)

SMILES	inhibition
S=C(NCc1ccc(Cl)cc1)NC12CC3CC(CC(C3)C1)C2	61.1% (active)
Cc1cccc(NC(=O)c2ccc([N+](=O)[O-])o2)c1	60.3% (active)
COc1ccccc1CNC(=O)COc1ccc(C)nc1[N+](=O)[O-]	9.85% (inactive)
Cc1ccc(Cl)cc1NC(=O)C1CCCN(c2cnccn2)C1 (stereo not drawn)	5.02% (inactive)
Cc1noc(C)c1S(=O)(=O)Nc1cc(C(F)(F)F)ccc1N1CCOCC1	14.8% (inactive)
CN1CCN(S(=O)(=O)c2cccc(C(=O)Nc3sccc3C#N)c2)CC1	-3.26% (inactive)
COc1ccc(N2CC(C(=O)NCCS(=O)(=O)N3CCN(c4ccccc4)CC3)CC2=O)cc1 (stereo not drawn)	-13.2% (inactive)
O=C(Nc1ccncc1)c1cc2ccccc2o1	-3.62% (inactive)
Cc1ccc(N(CC(O)CN2CCCC2)S(=O)(=O)c2ccccc2)cc1 (stereo not drawn)	-2.21% (inactive)
COc1ccc2c(c1OC)C(=O)N(c1ccc(O)cc1)C2	-21.6% (inactive)
O=[N+]([O-])c1cccc2ncccc12	-18% (inactive)
Cc1cc(N/N=C\c2ccc(Br)cc2)nc(-n2nc(C)cc2C)n1	28.7% (inactive)
CC1CCN(C(=S)c2cccc([N+](=O)[O-])c2)CC1	1.4% (inactive)
Cc1cc(=O)n2nc(N3CCCC(C(=O)N4CCN(C)CC4)C3)sc2n1 (stereo not drawn)	2.79% (inactive)
CC(=O)C[C@H](O)CC(=O)[C@@H]1OC(=O)[C@@H](C)C/C=C\Cc2ccccc21	4.22% (inactive)
CCC(C)(C)n1nnnc1CN1CCN(c2nc3ccc(C)cc3cc2C#N)CC1	41.5% (active)
C=CCO/N=C(\C)c1c(O)c(C)c(-c2ccccc2)n(-c2ccccc2)c1=O	30.7% (inactive)
Cc1ccc(NC(=O)CSc2sc3c(O)cc(=O)[nH]c3c2C#N)cc1C	-6.33% (inactive)
Nc1nonc1-n1nnc(C(=O)N/N=C/c2c[nH]c3ccccc23)c1-c1ccccc1	12.9% (inactive)
CCCCCC(=O)Nc1ccc(-c2cn3cccnc3n2)cc1	33.6% (inactive)
O=C(/C=C/Sc1ncn[nH]1)c1ccc(Cl)cc1	73.5% (active)
OCC1(Cc2ccccc2C(F)(F)F)CCN(Cc2cccc3cnccc23)CC1	-41.2% (inactive)
Cc1ccc2nc(N(CCN(C)C)C(=O)C3=COCCO3)sc2c1	53.1% (active)
O=C(Nc1ccc2c(c1)CCC2)c1ccc(Br)s1	61.4% (active)

SMILES	inhibition
O=C(COC(=O)c1ccc(Br)o1)NC12CC3CC(CC(C3)C1)C2	25.9% (inactive)
COc1ccc(CNC(=O)/C(C#N)=C/c2cccc(OC)c2OC)cc1	70.4% (active)
CCOC(=O)CSc1nc(N2CCOCC2)c2c(c1C#N)CC(C(C)C)OC2 (stereo not drawn)	20% (inactive)
O=C1Oc2ccccc2C(=O)/C1=C/c1ccccc1O	61.4% (active)
Cc1nnnn1/C(=C\c1ccccc1)C(=O)OCC(=O)N1CC2(C)CC1CC(C)(C)C2 (stereo not drawn)	62.3% (active)
COCCn1c(C)cc(C(=O)COC(=O)/C=C/c2cccc(OC)c2)c1C	17.6% (inactive)
O=C(CSc1cccc[n+]1[O-])c1ccc(Cl)cc1	1.21% (inactive)
Cc1ccc(-c2nn(C(C)(C)C)c3ncnc(N)c23)cc1	46.3% (active)
CSc1ccc(S(=O)(=O)NC2CCCCC2)cc1	5.32% (inactive)
CCOC(=O)c1ccc(N2C(=O)CC(N3CCN(C(=O)c4ccccc4)CC3)C2=O)cc1 (stereo not drawn)	1.01% (inactive)
COc1ccc(C(=O)Nc2ccccc2C(=O)N2CCN(c3ccccc3)CC2)cc1	14.5% (inactive)
CC(=O)CSc1nnc(CSc2ncccn2)n1C1CCCCC1	3.42% (inactive)
O=C(O)c1cccc2c1C(=O)N(C1CCCCC1)C2	17.6% (inactive)
COCCOC(=O)C1=C(C)N=c2s/c(=C\c3cccs3)c(=O)n2C1c1cccs1 (stereo not drawn)	21.4% (inactive)
O=C(/C=C/Nc1ccccc1)c1cnc(-c2ccccc2)s1	3.58% (inactive)
CCC1=NN(C(=O)Cc2ccc([N+](=O)[O-])cc2)C(O)(c2ccc(Br)cc2)C1 (stereo not drawn)	27% (inactive)
COc1ccc(NC(=O)/C(C#N)=C\c2cc(OC)c(OCc3ccc(C(=O)O)cc3)cc2Br)cc1	26.4% (inactive)
O=C(NCc1ccc(F)cc1)C1CCN(C(=O)Nc2ccc(F)cc2)CC1	-14% (inactive)
CCOc1ccc(CN2CCN(Cc3c[nH]c4ccccc34)CC2)cc1	-10.6% (inactive)
CC(=O)c1cccc(NC(=S)N2CCN(S(C)(=O)=O)CC2)c1	13% (inactive)
Cc1ccc(CCN2CC(C(=O)O)CC2=O)cc1 (stereo not drawn)	-9.17% (inactive)
O=C(Nc1nnc(SCc2c(Cl)cccc2Cl)s1)c1cccc([N+](=O)[O-])c1	-29.2% (inactive)
O=C(NC(=O)c1ccccc1N1CCCCC1)Nc1ccc(Br)cc1	14.8% (inactive)
Cc1ccc(/C=N/NC(=O)c2cc3ccccc3cc2O)o1	16.7% (inactive)

SMILES	inhibition
Cc1ccc(N2C(=O)c3ccccc3C2(O)c2ncc[nH]2)cc1 (stereo not drawn)	1.61% (inactive)
C[C@H](NC(=O)OC(C)(C)C)c1nnc(SCC(=O)Nc2ccc(Br)cc2)o1	9.84% (inactive)
N/C(=N/O)c1cccn1Cc1ccccc1[N+](=O)[O-]	-10.5% (inactive)
COc1ccccc1CNS(=O)(=O)c1cc(C(=O)NCc2ccccn2)c(Cl)cc1Cl	3.96% (inactive)
CNC(=S)N/N=C/c1cn(Cc2ccc(C)cc2)c2ccccc12	51.4% (active)
CC(C)(C)C1CCC(=NNC(=O)c2cc(-c3ccccc3)n[nH]2)CC1 (stereo not drawn)	-10.2% (inactive)
O=C(NCCc1c[nH]c2ccccc12)c1cccc(Br)c1	4.34% (inactive)
Cc1cc(-c2nnc(SCC(=O)Nc3ccc(S(N)(=O)=O)cc3)n2N)n[nH]1	-1.79% (inactive)
O=C(CCNS(=O)(=O)c1ccc(Br)cc1)NCC1CCCO1 (stereo not drawn)	-3.43% (inactive)
O=C(COC(=O)c1ccccc1)c1ccc2c(c1)OCCO2	3.76% (inactive)
COC(C/C=C/C(=O)[C@@H](C)OCc1ccccc1)OC	50.1% (active)
N/C(=N\OC(=O)CCc1ccccc1)c1cccnc1	-2.8% (inactive)
COc1ccc(CN(C(=O)CSc2nnc(-c3ccc(OC)c(OC)c3)o2)c2ccc(F)cc2)cc1	40.5% (active)
COc1ccc(C(CNC(=O)COc2ccc([N+](=O)[O-])cc2)N2CCCCC2)cc1 (stereo not drawn)	8.46% (inactive)
O=c1ccc2cc(S(=O)(=O)Nc3ccccc3F)ccc2o1	4.92% (inactive)
COc1ccc(C(=O)COC(=O)c2ccc3ccccc3n2)cc1	37.3% (inactive)
O=C(Nc1cccnc1Cl)c1cc(-c2ccccc2O)on1	3.29% (inactive)
CC1(C)C(C=C(Cl)Cl)C1C(=O)N(Cc1ccc(Cl)cc1)C1CCS(=O)(=O)C1 (stereo not drawn)	17.4% (inactive)
COc1ccc2c(c1)O/C(=C\c1ccccc1O)C2=O	23.8% (inactive)
CCOC(=O)C1=C(CSc2nccn2C)NC(=O)NC1c1ccc(OC)cc1 (stereo not drawn)	9.58% (inactive)
Cc1ccc(-c2cn3cc([N+](=O)[O-])ccc3n2)cc1	-29.9% (inactive)
